What is called AC50 is the concentration at which the activity in the assay is half-maximal.

Drawing on PubChem BioAssay (EPA / NIEHS), this text covers outcome and AC50 for three compounds.

Assay [1] can be described thus: ATG_CRE_CIS: Attagene CIS-FACTORIAL HepG2 Assay for human cAMP Responsive Element (CRE) binding protein 3 (AID 2282926). The settings on record: HepG2 CRE cis-reporter, Attagene multiplexed mRNA; actives raise or lower the signal. Put shortly:
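Cells carrying cis-regulated reporter constructs respond through their own endogenous factors. After 24 h treatment, RNA is reverse-transcribed, amplified, labelled and sized by capillary electrophoresis; up- and down-regulation are both scored against vehicle.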

For assay [2], the target named is CCAAT/enhancer-binding protein beta (Homo sapiens) (UniProt P17676). The assay is described as follows: ATG_C_EBP_CIS: Attagene CIS-FACTORIAL HepG2 Assay for human CCAAT/Enhancer Binding Protein (C/EBP) beta (AID 2282927). The settings on record: HepG2 Attagene cis-factorial transcription factor reporter; actives raise or lower the signal. Put shortly: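 HepG2, transient MRTU transfection, 24 h treatment. RT-PCR plus CE fluorescence; DMSO negative control, bidirectional fit.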

Assay [3] can be described thus: ATG_DR4_LXR_CIS: Attagene CIS-FACTORIAL HepG2 Assay for human Liver X Receptor (LXR), DR4 submotif (AID 2282929). Particulars: HepG2 Attagene DR4 cis-reporter, mRNA transcription; actives raise or lower the signal. Put shortly:
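DR4 cis-reporter in HepG2, 24 h exposure. Detection: RT-PCR, 6-FAM labelling, CE fragment analysis. Endpoint fitted bidirectionally, DMSO = baseline.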

A short description of assay [4]: ATG_AP_2_CIS: Attagene CIS-FACTORIAL HepG2 Assay for human Activator Protein 2 (AP-2) (AID 2282932). Particulars: HepG2 AP-2 cis-reporter, Attagene transcription factor profiling; actives raise or lower the signal. In short, it runs like this: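 Read-out: fluorescent reporter mRNA via RT-PCR and capillary electrophoresis, 24 h post-dose in transiently transfected HepG2. Endogenous factors drive cis-promoter reporters; gain or loss of signal fitted bidirectionally against DMSO.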

Assay [5] is described as follows: ATG_BRE_CIS: Attagene CIS-FACTORIAL HepG2 Assay for human Bone Morphogenetic Protein (BMP) Response Element (BRE) (AID 2282933). Particulars: HepG2 BMP response element reporter, Attagene transcription factor profiling; actives raise or lower the signal. Put shortly: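 Multiplexed cis-reporter assay, HepG2, 24 h exposure. mRNA from reporter units quantified via RT-PCR/CE; DMSO baseline; bidirectional curve fit.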

For assay [6], the target named is Transcription factor E2F1 (Homo sapiens) (UniProt Q01094). The experiment in a line: ATG_E2F_CIS: Attagene CIS-FACTORIAL HepG2 Assay for human E2F Transcription Factor 1 (AID 2282935). The settings on record: HepG2 Attagene cis-reporter, E2F reporter RNA transcripts; actives raise or lower the signal. In short, it runs like this: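 Transient MRTU transfection of HepG2; 24 h compound exposure; RNA → oligo(dT) RT → PCR → FAM label → HpaI cut → CE fluorescence. Gain/loss of signal fit against DMSO.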

A short description of assay [7]: ATG_EGR_CIS: Attagene CIS-FACTORIAL HepG2 Assay for human Early Growth Response 1 (EGR1) (AID 2282938). The settings on record: HepG2 Attagene CIS-FACTORIAL EGR reporter mRNA; actives raise or lower the signal. Put shortly: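 Endpoint derived by bidirectional fitting versus DMSO vehicle. Method: cis-promoter reporter units transfected into HepG2, 24 h dosing, RNA isolation, RT-PCR with 6-FAM primer extension and HpaI digestion, then capillary electrophoresis fluorescence detection.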

Assay [8] in a line: ATG_M_19_CIS: Attagene CIS-FACTORIAL HepG2 Assay for M19 Transcription Factor (Internal Marker) (AID 2282939). The settings on record: HepG2 Attagene CIS-FACTORIAL M19 internal marker reporter; actives raise or lower the signal. In short, it runs like this:
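Signals come from fluorescence of labelled reporter-specific PCR fragments resolved by capillary electrophoresis, following 24 h treatment of HepG2 cells transfected with cis-promoter reporter units; activity was fitted in both directions relative to DMSO.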

The nature of assay [9]: ATG_Ets_CIS: Attagene CIS-FACTORIAL HepG2 Assay for human Erythroblast Transformation Specific (ETS) (AID 2282941). Particulars: HepG2 ETS cis-reporter transcription, actives raise or lower the signal. Put shortly: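 Multiplexed reporter transcript profiling: HepG2, 24 h treatment, total RNA to cDNA, PCR, 6-FAM labelling, HpaI cut, capillary electrophoresis. Gain- or loss-of-signal fitted against DMSO.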

Assay [10] deals with Hepatocyte nuclear factor 3-beta (Homo sapiens) (UniProt Q9Y261). The assay is described as follows: ATG_FoxA2_CIS: Attagene CIS-FACTORIAL HepG2 Assay for human Forkhead box A2 (FOXA2) (AID 2282942). Particulars: HepG2 cis-reporter transcription factor activity, 24 h; actives raise or lower the signal. Put shortly: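 Measured: reporter mRNA induction or loss in HepG2 transiently carrying multiple cis-regulated reporter units, 24 h after dosing. Quantified by RT-PCR plus capillary electrophoresis, normalised to DMSO.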

A short description of assay [11]: ATG_FoxO_CIS: Attagene CIS-FACTORIAL HepG2 Assay for human Forkhead box O (FoxO) (AID 2282943). The settings on record: HepG2 Attagene cis-reporter, FoxO element, mRNA; actives raise or lower the signal. In short, it runs like this:
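Transfected HepG2 reporter cells exposed to test chemical for 24 h; reporter RNA measured by reverse transcription, PCR and fluorescent capillary electrophoresis; curves fitted for increases and decreases against DMSO.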

The nature of assay [12]: ATG_GATA_CIS: Attagene CIS-FACTORIAL HepG2 Assay for human GATA Binding Protein (AID 2282944). Particulars: HepG2 GATA cis-element reporter, Attagene multiplex mRNA; actives raise or lower the signal. In short, it runs like this: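 After transfecting HepG2 cells with multiple cis-regulated reporter units, chemicals are dosed for 24 h; isolated RNA undergoes RT-PCR and fluorescent labeling before capillary electrophoresis, with activity expressed against DMSO.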

Assay [13] in a line: ATG_GLI_CIS: Attagene CIS-FACTORIAL HepG2 Assay for human Zinc Finger Protein GLI1 (AID 2282945). Particulars: HepG2, Attagene cis-factorial reporter mRNA, GLI element; actives raise or lower the signal. Put shortly:
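Transiently transfected HepG2 cells report endogenous transcription factor activity via cis-element-driven reporter units. After 24 h compound exposure, reporter mRNA was measured by RT-PCR with capillary electrophoresis; bidirectional fitting against DMSO baseline.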

The nature of assay [14]: ATG_M_06_CIS: Attagene CIS-FACTORIAL HepG2 Assay for M06 Transcription Factor (Internal Marker) (AID 2282950). Particulars: HepG2 Attagene CIS-FACTORIAL M06 internal marker reporter; actives raise or lower the signal. In short, it runs like this: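 HepG2 liver cells, 24 h exposure. Reporter transcripts from transfected cis-element constructs quantified by RT-PCR/capillary electrophoresis fluorescence. Bidirectional curve fit against DMSO.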

Assay [15] can be described thus: ATG_MRE_CIS: Attagene CIS-FACTORIAL HepG2 Assay for human Metal Responsive Element (MRE) (AID 2282954). Particulars: HepG2 MRE cis-reporter transcription, Attagene multiplex; actives raise or lower the signal. In short, it runs like this:
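RT-PCR/capillary electrophoresis readout of reporter mRNA, 24 h post-dosing, in HepG2 cells transfected with multiplexed cis-regulated reporter constructs. Gain or loss of signal fitted bidirectionally against DMSO baseline.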

The target in assay [16] is Paired box protein Pax-6 (Homo sapiens) (UniProt P26367). The assay is described as follows: ATG_Pax6_CIS: Attagene CIS-FACTORIAL HepG2 Assay for human Paired Box 6 (PAX6) (AID 2282956). The settings on record: HepG2 CIS-FACTORIAL PAX6 reporter transcription, RNA readout; actives raise or lower the signal. Put shortly:
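Values derive from bidirectional curve fitting of reporter mRNA signal relative to DMSO. HepG2 cells bearing transfected cis-regulated MRTUs were exposed for 24 h; transcripts were read by RT-PCR and capillary electrophoresis.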

Assay [17] in a line: ATG_PXRE_CIS: Attagene CIS-FACTORIAL HepG2 Assay for human Pregnane X Receptor Element (PXRE) (AID 2282957). Particulars: HepG2 Attagene CIS-FACTORIAL PXRE reporter, mRNA; actives raise or lower the signal. In short, it runs like this: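 Endogenous transcription factor activity in HepG2 was gauged through induction of reporter mRNA driven by a cis-regulating promoter element, sampled 24 h post-treatment. Activity was fitted in both directions against DMSO negative control.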

The nature of assay [18]: ATG_Sox_CIS: Attagene CIS-FACTORIAL HepG2 Assay for human SRY-box transcription factor (SOX) (AID 2282960). The settings on record: HepG2 Attagene cis-factorial SOX reporter, mRNA; actives raise or lower the signal. In short, it runs like this: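 Gain- or loss-of-signal endpoint, fitted bidirectionally with DMSO as negative control. Based on reporter mRNA from transfected HepG2 cells harvested 24 h post-treatment and quantified via RT-PCR and capillary electrophoresis.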

Assay [19] has as its target Transcription factor Sp1 (Homo sapiens) (UniProt P08047). The experiment in a line: ATG_Sp1_CIS: Attagene CIS-FACTORIAL HepG2 Assay for human Specificity Protein 1 (Sp1) (AID 2282961). Particulars: HepG2 Sp1 cis-reporter transcription, actives raise or lower the signal. In short, it runs like this:
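Endpoint reflects endogenous Sp1 transcriptional activity, not an exogenous fusion protein: HepG2 cells with transfected cis-regulated reporters, 24 h dosing, RT-PCR/capillary electrophoresis mRNA read-out, DMSO-normalised bidirectional fit.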

A short description of assay [20]: ATG_SREBP_CIS: Attagene CIS-FACTORIAL HepG2 Assay for human Sterol Regulatory Element Binding (SREBP) (AID 2282962). Particulars: HepG2 Attagene cis-factorial SREBP reporter, mRNA; actives raise or lower the signal. In short, it runs like this:
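Values derive from bidirectional curve fitting with DMSO as baseline. The underlying measurement is reporter mRNA from cis-element-regulated units in transiently transfected HepG2, quantified by RT-PCR and capillary electrophoresis after 24 h exposure.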

Molecules are shown by their SMILES. The source made the active and inactive calls. How the source made its calls: active means hit-call score of the fitted dose curve at least 0.9, where 1 is the maximum; inactive means score below 0.9.

Sequence of Transcription factor Sp1 (Homo sapiens) (P08047 whole entry, looked up, the tested form may be a part): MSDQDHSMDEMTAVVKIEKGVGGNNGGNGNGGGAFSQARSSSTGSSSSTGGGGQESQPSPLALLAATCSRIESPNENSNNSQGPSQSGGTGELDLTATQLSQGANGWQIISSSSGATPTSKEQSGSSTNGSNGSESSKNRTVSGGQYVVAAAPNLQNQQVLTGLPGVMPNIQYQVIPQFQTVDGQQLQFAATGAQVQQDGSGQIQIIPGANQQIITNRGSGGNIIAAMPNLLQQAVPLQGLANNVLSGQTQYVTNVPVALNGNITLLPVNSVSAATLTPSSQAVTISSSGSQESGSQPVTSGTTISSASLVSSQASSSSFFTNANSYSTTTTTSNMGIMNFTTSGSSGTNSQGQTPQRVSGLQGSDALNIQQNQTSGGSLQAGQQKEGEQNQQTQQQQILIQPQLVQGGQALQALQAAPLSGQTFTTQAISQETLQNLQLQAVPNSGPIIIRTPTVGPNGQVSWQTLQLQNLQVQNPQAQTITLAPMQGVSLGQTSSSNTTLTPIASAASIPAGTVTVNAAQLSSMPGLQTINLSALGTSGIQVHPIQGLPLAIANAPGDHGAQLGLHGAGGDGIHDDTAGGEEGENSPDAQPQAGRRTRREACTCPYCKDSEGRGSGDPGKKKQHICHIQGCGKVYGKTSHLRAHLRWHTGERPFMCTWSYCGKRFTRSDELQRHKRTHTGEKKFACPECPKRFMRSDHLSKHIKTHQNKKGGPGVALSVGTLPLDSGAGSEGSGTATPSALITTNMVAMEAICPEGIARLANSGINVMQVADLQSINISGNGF
Sequence of Transcription factor E2F1 (Homo sapiens) (Q01094 whole entry, looked up): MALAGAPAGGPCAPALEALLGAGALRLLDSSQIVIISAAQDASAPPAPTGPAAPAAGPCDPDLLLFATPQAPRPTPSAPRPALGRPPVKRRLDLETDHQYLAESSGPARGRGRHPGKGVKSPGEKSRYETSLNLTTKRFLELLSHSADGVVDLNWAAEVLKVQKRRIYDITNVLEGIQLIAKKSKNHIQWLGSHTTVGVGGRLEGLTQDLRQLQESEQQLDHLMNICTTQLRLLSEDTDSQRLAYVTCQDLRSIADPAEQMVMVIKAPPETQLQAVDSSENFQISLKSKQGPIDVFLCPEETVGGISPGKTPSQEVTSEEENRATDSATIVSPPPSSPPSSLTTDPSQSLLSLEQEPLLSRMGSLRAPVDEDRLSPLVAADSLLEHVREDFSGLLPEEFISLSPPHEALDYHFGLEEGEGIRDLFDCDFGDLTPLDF
Sequence of Paired box protein Pax-6 (Homo sapiens) (P26367 whole entry, looked up): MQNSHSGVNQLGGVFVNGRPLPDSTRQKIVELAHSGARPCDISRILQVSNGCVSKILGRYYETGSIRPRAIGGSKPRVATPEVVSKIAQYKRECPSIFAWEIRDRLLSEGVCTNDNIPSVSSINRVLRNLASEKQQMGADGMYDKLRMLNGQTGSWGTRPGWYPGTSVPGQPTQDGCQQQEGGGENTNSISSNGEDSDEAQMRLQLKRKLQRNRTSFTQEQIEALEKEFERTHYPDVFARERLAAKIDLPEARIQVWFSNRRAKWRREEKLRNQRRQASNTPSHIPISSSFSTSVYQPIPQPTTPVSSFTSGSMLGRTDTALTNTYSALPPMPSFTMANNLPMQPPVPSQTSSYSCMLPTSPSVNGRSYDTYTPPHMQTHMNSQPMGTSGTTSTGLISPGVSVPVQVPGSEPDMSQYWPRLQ
Sequence of CCAAT/enhancer-binding protein beta (Homo sapiens) (P17676 whole entry, looked up): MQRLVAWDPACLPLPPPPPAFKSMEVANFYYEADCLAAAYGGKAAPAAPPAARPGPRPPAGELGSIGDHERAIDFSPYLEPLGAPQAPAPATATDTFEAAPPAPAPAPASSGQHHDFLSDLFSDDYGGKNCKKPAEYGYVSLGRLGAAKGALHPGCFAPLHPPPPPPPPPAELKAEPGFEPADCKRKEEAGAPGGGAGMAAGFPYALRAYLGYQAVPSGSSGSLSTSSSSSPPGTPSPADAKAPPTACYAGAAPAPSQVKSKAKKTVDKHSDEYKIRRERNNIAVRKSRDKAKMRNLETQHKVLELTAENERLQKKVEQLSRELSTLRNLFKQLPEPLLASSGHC
Sequence of Hepatocyte nuclear factor 3-beta (Homo sapiens) (Q9Y261 whole entry, looked up): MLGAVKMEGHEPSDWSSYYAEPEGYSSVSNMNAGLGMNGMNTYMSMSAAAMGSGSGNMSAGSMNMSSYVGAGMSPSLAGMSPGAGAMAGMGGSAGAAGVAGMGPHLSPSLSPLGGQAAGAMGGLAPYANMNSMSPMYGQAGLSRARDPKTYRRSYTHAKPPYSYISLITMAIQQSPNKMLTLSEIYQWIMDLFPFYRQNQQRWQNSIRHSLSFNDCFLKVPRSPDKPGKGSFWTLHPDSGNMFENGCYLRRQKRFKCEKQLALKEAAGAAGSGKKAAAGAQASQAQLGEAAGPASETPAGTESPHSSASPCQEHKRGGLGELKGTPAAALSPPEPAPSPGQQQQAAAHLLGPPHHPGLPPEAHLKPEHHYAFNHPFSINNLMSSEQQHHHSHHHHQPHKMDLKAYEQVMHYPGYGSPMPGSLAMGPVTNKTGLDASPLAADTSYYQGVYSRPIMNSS

With `CNC(=O)Oc1cc(C)c(SC)c(C)c1`, the compound was called inactive in assay [1], in assay [2], in [3], in assay [4], in assay [5] and in [6]. The outcome in assay [8], in assay [9], in assay [10], in [11], in [12] and in assay [13] was inactive. Also, the outcome in assay [14], in assay [16], in assay [19] and in assay [20] was inactive. Besides, the AC50 was 100 µM (active) in assay [7], 74.2 µM (active) in [15], 26.7 µM (active) in [17] and 27.1 µM (active) in [18].

On to `CC1(C)[C@H](C(=O)O[C@H](C#N)c2cccc(Oc3ccccc3)c2)[C@@H]1C=C(Br)Br`, for which the outcome in assay [1], in assay [2], in assay [3], in assay [4], in assay [5] and in [6] was inactive. Besides, the result in assay [7], in assay [8], in assay [9], in assay [10], in assay [11] and in assay [12] was inactive. In addition, the call in assay [13], in assay [14], in assay [15], in [16], in assay [18] and in assay [19] was inactive. In addition, the call in assay [20] was inactive. In assay [17], the AC50 was 0.312 µM (active).

As for `CCC(C)c1cc(C(C)(C)C)cc(-n2nc3ccccc3n2)c1O` (stereo not given), the compound was classed as inactive in assay [1], in [2], in [4], in assay [5], in assay [6] and in assay [7]. The call in assay [8], in assay [9], in assay [10], in assay [11], in assay [12] and in assay [13] was inactive. The result in assay [14], in assay [15], in assay [16], in [18], in [19] and in assay [20] was inactive. Besides, the AC50 in [3] was 19.3 µM (active); in [17], 4.36 µM (active).
